ChEMBL document CHEMBL3988442, “University of Dundee, Small-Polar-MMV Screening Library” (2021)
For some of these results: Entries with a potency or affinity are not part of this list.

Legend:
Parameters in all cases: scale not given: direction of the effect not stated beside the values
[1] = biological target: Protein translocase subunit SecA (Escherichia coli (strain K12)) (UniProt P10408); assay: Assay to Identify E. coli SecA ATPase Inhibitors; type: functional; details: 30 µM
[2] = biological target: T1, Ubiquitin-activating enzyme e1, putative (Leishmania donovani (strain BPK282A1)) (UniProt E9BSI1); assay: Leishmania donovani Ubiquitin Activating Enzyme (LdE1); type: functional; details: 30 µM
T1 sequence (whole entry): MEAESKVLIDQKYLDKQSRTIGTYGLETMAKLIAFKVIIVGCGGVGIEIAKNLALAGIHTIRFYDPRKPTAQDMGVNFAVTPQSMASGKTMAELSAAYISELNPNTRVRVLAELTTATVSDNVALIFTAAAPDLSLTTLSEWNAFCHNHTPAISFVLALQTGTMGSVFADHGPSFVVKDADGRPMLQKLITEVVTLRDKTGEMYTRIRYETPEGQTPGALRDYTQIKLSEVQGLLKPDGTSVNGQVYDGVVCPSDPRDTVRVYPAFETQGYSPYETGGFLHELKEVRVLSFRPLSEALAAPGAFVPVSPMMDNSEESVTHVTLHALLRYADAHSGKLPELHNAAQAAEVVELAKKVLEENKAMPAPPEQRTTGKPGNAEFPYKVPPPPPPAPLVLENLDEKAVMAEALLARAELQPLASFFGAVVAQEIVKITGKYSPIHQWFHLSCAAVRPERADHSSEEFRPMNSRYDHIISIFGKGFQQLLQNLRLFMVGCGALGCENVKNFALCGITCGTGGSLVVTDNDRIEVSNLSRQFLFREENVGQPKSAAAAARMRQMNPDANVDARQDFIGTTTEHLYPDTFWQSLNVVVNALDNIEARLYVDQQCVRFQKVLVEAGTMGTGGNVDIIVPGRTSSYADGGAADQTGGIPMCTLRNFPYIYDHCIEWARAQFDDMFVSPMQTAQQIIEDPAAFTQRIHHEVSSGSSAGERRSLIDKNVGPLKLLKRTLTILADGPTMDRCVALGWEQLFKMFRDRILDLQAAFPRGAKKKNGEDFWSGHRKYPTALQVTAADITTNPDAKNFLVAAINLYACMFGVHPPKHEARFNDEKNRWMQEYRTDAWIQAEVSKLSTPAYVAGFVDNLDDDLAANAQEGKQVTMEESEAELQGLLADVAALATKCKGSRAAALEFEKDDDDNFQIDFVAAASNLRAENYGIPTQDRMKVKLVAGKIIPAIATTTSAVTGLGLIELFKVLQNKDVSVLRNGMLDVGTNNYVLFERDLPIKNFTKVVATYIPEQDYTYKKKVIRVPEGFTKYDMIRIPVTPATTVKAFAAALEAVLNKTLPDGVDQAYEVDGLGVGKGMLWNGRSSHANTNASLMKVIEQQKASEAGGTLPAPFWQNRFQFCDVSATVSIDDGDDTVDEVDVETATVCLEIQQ

[3] = biological target: AMP-activated protein kinase, AMPK (Homo sapiens) (UniProt P54646+O43741+P54619+Q9UGJ0+Q9Y478+Q13131+Q9UGI9); assay: AMP-dependent Kinase enzyme assay. An in vitro enzyme assay that detects ADP turnover that is directly proportional to AMPK activity. This uses naive AMPK that is activated during the assay with MK-8722; type: functional; details: 30 µM
[4] = biological target: Sialic acid-binding Ig-like lectin 9 (Homo sapiens) (UniProt Q9Y336); assay: Hs-Siglec9 ALPHAscreen SOP 20170721; details: 10 µM
Trypanosoma cruzi = assay: Trypanosoma cruzi phosphomannomutase and mannose-1-phosphate guanylyltransferase assay; type: functional; details: 10 µM
[5] = biological target: T2, Arginase-2, mitochondrial (Homo sapiens) (UniProt P78540); assay: in vitro enzyme assay to detect the production of urea directly proportional to the activity of Arginase II; type: functional; details: 33.3 µM; further: in the data most compounds retested in dose-response had high values
T2 sequence (whole entry): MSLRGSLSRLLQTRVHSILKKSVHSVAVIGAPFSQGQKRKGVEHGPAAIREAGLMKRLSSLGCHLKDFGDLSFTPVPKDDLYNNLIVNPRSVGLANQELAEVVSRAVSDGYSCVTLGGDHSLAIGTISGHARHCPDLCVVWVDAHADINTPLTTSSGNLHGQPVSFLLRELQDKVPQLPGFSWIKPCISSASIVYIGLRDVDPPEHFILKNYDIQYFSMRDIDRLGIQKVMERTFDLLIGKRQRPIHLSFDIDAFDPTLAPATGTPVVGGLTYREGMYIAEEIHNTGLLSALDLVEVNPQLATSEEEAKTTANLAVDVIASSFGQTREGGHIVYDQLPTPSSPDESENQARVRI

[6] = biological target: T3, Proteasome subunit beta (Trypanosoma cruzi) (UniProt O96673); assay: Trypanosoma cruzi proteasome chymotrypsin-like activity (TcProtChymo) assay.; further: in the data most compounds retested in dose-response had high values; type: functional; details: 9.37 µM
T3 sequence (whole entry): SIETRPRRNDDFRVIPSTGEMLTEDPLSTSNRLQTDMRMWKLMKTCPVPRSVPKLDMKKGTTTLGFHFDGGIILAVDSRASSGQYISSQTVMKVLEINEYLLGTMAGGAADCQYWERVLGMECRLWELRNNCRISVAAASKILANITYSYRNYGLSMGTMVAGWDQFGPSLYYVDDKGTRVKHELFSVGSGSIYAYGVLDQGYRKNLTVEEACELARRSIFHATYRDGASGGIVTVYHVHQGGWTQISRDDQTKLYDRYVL

Homo sapiens = species on record: Homo sapiens; assay: To identify inhibition of the IFN signalling (Jak-Stat) pathway via expression of an eGFP reporter gene under the control of an IFN-stimulated response element (ISRE) containing MxA promoter.; type: functional; details: 30 µM
[7] = biological target: T4, Tyrosyl-tRNA synthetase, putative (Trypanosoma cruzi (strain CL Brener)) (UniProt Q4DSP6); assay: Trypanosoma cruzi tyrosyl tRNA synthetase (TcYRS) _High Tyrosine SOP; type: functional; details: 30 µM; further: in the data most compounds retested in dose-response had high values
T4 sequence (whole entry): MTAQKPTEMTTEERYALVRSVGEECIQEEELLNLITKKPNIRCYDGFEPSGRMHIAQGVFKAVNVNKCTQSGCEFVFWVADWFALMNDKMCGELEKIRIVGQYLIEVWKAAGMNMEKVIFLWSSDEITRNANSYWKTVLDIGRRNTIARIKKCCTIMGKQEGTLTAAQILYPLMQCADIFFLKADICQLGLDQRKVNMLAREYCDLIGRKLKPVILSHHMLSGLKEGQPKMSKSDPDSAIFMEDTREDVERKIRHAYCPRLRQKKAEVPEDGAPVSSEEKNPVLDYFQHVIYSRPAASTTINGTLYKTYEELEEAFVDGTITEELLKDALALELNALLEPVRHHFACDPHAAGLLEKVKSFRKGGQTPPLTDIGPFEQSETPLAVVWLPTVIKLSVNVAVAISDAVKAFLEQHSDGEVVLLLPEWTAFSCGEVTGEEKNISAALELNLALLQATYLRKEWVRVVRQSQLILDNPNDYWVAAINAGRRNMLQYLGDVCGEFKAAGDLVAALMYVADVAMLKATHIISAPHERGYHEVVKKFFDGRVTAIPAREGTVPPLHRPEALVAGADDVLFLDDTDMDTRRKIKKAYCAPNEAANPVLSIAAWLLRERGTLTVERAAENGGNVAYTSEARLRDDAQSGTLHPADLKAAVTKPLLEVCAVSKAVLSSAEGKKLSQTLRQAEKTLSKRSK

[8] = biological target: T4, Tyrosyl-tRNA synthetase, putative (Trypanosoma cruzi (strain CL Brener)); assay: Trypanosoma cruzi tyrosyl tRNA synthetase (TcYRS) SOP; type: functional; details: 30 µM
[9] = biological target: Chromo domain-containing protein 1 (Saccharomyces cerevisiae (strain ATCC 204508 / S288c) (Baker's yeast)) (UniProt P32657); assay: ScCHD-1 Enzyme Inhibition Assay; type: functional; details: 30 µM; further: in the data most compounds retested in dose-response had high values
Chain of Chromo domain-containing protein 1 (Saccharomyces cerevisiae (strain ATCC 204508 / S288c) (Baker's yeast)) (P32657 whole entry, the tested form may be a part): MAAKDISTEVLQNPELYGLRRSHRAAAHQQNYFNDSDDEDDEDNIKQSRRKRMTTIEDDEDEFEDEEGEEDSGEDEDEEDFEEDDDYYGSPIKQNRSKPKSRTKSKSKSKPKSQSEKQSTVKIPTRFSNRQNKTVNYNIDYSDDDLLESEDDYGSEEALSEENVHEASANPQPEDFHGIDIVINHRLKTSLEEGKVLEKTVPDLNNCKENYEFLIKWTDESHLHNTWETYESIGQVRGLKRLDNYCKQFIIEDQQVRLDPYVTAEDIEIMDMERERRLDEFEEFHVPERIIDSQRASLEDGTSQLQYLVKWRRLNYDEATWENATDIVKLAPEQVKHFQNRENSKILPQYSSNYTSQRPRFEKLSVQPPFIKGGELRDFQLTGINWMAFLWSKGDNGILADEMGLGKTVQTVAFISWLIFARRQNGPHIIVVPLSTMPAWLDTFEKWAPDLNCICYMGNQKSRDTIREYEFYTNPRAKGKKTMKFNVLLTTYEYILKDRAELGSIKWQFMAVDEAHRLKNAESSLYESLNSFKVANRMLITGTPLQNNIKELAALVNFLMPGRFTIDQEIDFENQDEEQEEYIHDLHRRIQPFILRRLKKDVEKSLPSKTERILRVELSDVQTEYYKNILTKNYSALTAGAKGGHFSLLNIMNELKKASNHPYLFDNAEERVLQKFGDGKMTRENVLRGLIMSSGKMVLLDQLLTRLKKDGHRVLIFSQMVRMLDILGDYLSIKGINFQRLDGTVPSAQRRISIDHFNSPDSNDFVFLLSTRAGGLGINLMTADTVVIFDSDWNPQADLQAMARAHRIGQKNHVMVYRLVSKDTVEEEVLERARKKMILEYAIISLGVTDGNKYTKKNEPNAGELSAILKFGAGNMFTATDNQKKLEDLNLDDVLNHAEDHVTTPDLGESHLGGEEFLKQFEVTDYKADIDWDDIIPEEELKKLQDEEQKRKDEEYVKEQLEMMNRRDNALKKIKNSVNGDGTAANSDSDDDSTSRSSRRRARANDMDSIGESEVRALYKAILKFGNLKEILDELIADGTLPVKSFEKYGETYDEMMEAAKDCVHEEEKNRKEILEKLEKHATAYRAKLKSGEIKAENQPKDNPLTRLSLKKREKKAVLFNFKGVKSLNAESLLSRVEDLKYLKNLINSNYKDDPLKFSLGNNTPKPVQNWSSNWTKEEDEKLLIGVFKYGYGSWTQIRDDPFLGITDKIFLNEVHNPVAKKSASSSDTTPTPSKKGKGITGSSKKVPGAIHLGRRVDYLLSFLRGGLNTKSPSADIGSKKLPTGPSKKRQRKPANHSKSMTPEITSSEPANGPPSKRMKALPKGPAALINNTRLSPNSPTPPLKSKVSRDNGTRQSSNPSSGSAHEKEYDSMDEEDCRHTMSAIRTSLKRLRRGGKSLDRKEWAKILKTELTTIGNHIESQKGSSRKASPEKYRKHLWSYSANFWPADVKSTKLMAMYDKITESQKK

Chain of Sialic acid-binding Ig-like lectin 9 (Homo sapiens) (Q9Y336 whole entry): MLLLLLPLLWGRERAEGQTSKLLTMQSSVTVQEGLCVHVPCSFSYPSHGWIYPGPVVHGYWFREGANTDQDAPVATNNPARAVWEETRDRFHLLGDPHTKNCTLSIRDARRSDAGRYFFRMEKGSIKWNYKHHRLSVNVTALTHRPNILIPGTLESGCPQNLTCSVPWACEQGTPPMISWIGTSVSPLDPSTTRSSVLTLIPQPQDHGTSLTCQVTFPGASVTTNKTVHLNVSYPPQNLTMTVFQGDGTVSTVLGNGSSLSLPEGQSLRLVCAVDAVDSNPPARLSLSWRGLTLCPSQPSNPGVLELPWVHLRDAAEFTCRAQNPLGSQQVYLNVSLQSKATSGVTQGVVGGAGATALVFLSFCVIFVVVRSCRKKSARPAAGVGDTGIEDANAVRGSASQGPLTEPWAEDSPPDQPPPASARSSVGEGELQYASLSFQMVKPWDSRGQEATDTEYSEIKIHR
Chain of Protein translocase subunit SecA (Escherichia coli (strain K12)) (P10408 whole entry): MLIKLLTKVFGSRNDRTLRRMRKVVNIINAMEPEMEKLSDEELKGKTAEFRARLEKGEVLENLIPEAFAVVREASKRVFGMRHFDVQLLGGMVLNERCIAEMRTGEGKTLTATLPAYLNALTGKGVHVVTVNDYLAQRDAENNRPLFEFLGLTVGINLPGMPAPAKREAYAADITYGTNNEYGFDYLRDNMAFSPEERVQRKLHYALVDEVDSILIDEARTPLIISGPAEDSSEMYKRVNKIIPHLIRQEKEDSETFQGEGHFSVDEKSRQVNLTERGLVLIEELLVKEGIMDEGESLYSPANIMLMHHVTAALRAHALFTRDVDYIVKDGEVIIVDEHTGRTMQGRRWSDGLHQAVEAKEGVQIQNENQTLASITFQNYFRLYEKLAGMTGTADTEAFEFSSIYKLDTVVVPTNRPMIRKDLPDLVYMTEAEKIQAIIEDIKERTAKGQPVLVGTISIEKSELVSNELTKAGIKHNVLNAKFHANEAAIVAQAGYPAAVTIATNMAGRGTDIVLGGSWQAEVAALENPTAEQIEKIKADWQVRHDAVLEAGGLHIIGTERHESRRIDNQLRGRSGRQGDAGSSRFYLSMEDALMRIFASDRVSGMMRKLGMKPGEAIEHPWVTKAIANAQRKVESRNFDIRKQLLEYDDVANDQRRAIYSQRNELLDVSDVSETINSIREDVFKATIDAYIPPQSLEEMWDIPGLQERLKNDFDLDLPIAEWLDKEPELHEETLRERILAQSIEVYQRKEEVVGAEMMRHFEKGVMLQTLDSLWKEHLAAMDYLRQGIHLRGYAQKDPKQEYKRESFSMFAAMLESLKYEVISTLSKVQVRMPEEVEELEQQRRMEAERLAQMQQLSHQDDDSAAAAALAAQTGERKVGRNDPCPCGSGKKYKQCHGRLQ

Structure (SMILES)	Percent Effect [1] [%]	Percent Effect [2] [%]	Percent Effect [3] [%]	Percent Effect [4] [%]	Percent Effect (Trypanosoma cruzi) [%]	Percent Effect [5] [%]	Percent Effect [6] [%]	Percent Effect (Homo sapiens) [%]	Percent Effect [7] [%]	Percent Effect [8] [%]	Percent Effect [9] [%]
COc1ccccc1OCC(=O)Nc1ncccc1Cl	-3.19	15.3	-6.62	22.9	2.62	-2.65	4.39	-9.45	3.16	10.3	-3.43
CC(C)C(C(=O)N1CCC(N(C)c2cccnn2)CC1)n1cncn1 (stereo not given)	-2.45	0	-10.6	4.35	-3.49	4.01	9.01	11.7	-0.493	1.24	6.08
CC(NC(=O)N(C)Cc1ccncc1)c1nncn1C (stereo not given)	-3.28	20.8	3.42	21	2.43	22.5	13.2	-6.33	1.05	15.4	-7.53
CC1(C)CN(C(=O)NCCc2ccn(-c3ccccc3)n2)CCO1	-4.22	-2.6	8.97	11.9	1.47	4	2.02	8.51	2.86	7.06	-12.9
Cc1cc(C(=O)N2CCCCC2c2nc(C)cs2)[nH]n1 (stereo not given)	-4.07	5.2	0.468	-1.4	5.62	-4.27	-2.03	-9.54	4.85	12.2	84.3
